Structures are written as SMILES. Inconclusive results are not listed. Calls of active or inactive are those of the source. Unless noted, the call rests on the fitted dose curve.

This is an account of results in PubChem BioAssay (NCATS).

Assay [1] can be described thus: qHTS for Inhibitors of the Functional Ribonucleoprotein Complex (vRNP) of Lassa (LASV) Arenavirus: LASV Primary Screen - GLuc reporter signal (AID 1347082; calls by dose curve; tested in HEK293 reporter line; further: nearly all actives have a fitted effect of over 60% in size; further: potency means the concentration at half of the fitted maximal effect; on activity change, negative = inhibition: on the % scale 0 is the no-effect control and ±100 the full control effect). The settings on record: LASV minigenome vRNP, Gaussia luciferase reporter; series mostly up to 57.5 µM. (In general: Quantitative high-throughput screening tests each substance at several concentrations.)
Assay [2] concerns the target Nucleoprotein (Lymphocytic choriomeningitis virus (strain Armstrong)) (UniProt P09992). Briefly: qHTS for Inhibitors of the Functional Ribonucleoprotein Complex (vRNP) of Lymphocytic Choriomeningitis Arenaviruses (LCMV): LCMV Primary Screen - GLuc reporter signal (AID 1347086). Further: nearly all actives have a fitted effect of over 70% in size. Further: potency means the concentration at half of the fitted maximal effect. On activity change, negative = inhibition: on the % scale 0 is the no-effect control and ±100 the full control effect. The settings on record: LCMV minigenome vRNP cell assay, Gaussia luciferase reporter; series mostly up to 57.5 µM.

A short description of assay [3]: Primary qHTS to identify inhibitors of SARS-CoV-2 cell entry (AID 1645846). Further: nearly all actives have a fitted effect of over 45% in size. Further: potency means the concentration at half of the fitted maximal effect. Conditions: SARS-CoV-2 pseudovirus cell entry assay, luminescence; activity change, negative = inhibition: at 57.1 µM (top of the series) unless noted; series mostly up to 57.1 µM. Put shortly:
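Data are normalized to wells receiving SARS-CoV-2-S pseudoparticles and those given bald particles. Entry signal was luciferase luminescence in stable hACE2 Expi293F cells, 48 hr post-infection, after 1 hr compound pretreatment.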

Assay [4] is described as follows: Primary qHTS for Huh7 cytotoxicity: counterscreen for inhibitors of MERS-S pseudotyped particle cell entry (AID 1479147). Further: on the % scale 0 is the no-effect control and ±100 the full control effect. The settings on record: cell viability read-out; series mostly up to 57.1 µM.
The nature of assay [5]: Primary qHTS for inhibitors of MERS-S pseudo-typed particle cell entry (AID 1479149). Further: on the % scale 0 is the no-effect control and ±100 the full control effect; nearly all actives have a fitted effect of over 60% in size. The settings on record: MERS-S pseudotyped particle entry, luciferase; series mostly up to 57.1 µM.
A short description of assay [6]: Primary qHTS for Vero E6 cytotoxicity: counterscreen for inhibitors of SARS-S pseudo-typed particle cell entry (AID 1479150). Further: on the % scale 0 is the no-effect control and ±100 the full control effect. The settings on record: cell viability; series mostly up to 57.1 µM.
Assay [7] can be described thus: Cytotoxicity counterscreen for inhibitors of SARS-CoV-2 cell entry (AID 1645845). Further: nearly all actives have a fitted effect of over 50% in size. Further: potency means the concentration at half of the fitted maximal effect. Conditions: cell viability (SARS-CoV-2 entry assay cells); series mostly up to 57.1 µM. The method, boiled down: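 ATP-content luminescence (ATPLite 1step, 15 min RT) read after 48 h compound exposure of Expi293F cells stably expressing human ACE2; normalized to cells-only wells and media-only wells.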
For orientation: The purpose of a counterscreen is to sort out artefacts and off-target activity.

In assay [8] the target is Nuclear receptor subfamily 1 group I member 3 (Homo sapiens) (UniProt Q14994). Briefly: Primary qHTS for antagonist of constitutive androstane receptor (CAR) against the NCATS DSHEA and TCM libraries (AID 1794836; active means well fitted curve in the direction sought with a large enough effect; an effect the other way counts as inactive or inconclusive). Conditions: CAR reporter cell assay, antagonist mode, luciferase; series mostly up to 40 µM. Put shortly: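 Antagonist mode: CAR reporter luminescence (ONE-Glo) in HepG2-CYP2B6-hCAR cells stimulated with 48 uM CITCO (final) over 24 h at 37 C, compounds titrated; viability read first by CellTiter-Fluor fluorescence.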
Sequence of Nuclear receptor subfamily 1 group I member 3 (Homo sapiens) (Q14994 whole entry, looked up): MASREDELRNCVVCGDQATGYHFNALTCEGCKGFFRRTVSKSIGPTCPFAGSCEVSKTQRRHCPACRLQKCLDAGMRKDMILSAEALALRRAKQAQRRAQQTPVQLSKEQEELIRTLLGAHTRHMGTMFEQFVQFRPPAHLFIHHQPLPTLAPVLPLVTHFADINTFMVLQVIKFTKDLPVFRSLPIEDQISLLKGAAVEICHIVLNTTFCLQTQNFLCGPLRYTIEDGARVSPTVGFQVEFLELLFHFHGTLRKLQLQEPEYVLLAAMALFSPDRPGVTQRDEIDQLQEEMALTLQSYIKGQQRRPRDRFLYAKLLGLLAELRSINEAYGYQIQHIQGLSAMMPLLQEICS

Assay [9] in a line: KB-8-5-11 P-gp reporter qHTS against the NCATS DSHEA and TCM libraries (AID 1919977; active means well fitted curve in the direction sought with a large enough effect; an effect the other way counts as inactive or inconclusive; further: 0% is about no effect). Conditions: KB-8-5-11 cells; series mostly up to 26.1 µM. The method, boiled down: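 Cells were seeded, allowed ~4 h to attach, dosed by pin tool (substance titrations), incubated ~72 h at 37C, then lysed with CellTiter-Glo for 30 min at room temperature before luminescence reading.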
Assay [10] in a line: Confirmatory qHTS to identify inhibitors of SARS-CoV-2 cell entry (AID 1645844). Further: potency means the concentration at half of the fitted maximal effect; nearly all actives have a fitted effect of over 45% in size. Conditions: SARS-CoV-2 pseudotyped particle cell entry, luciferase; series mostly up to 57.2 µM. Put shortly:
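Luminescence entry read-out after 48 h: spike-pseudotyped MLV particles (Wuhan-Hu-1, 19-aa C-terminal truncation) added to compound-pretreated (1 h) HEK293-ACE2 cells; Data were normalised to bald PP and spike PP wells.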

Assay [11] in a line: Inducers of the Endoplasmic Reticulum Stress Response (ERSR) in human glioma: Validation (AID 504836; active means well fitted curve in the direction sought with a large enough effect; an effect the other way counts as inactive or inconclusive; further: 0% is about no effect). The settings on record: human glioma cells, ER stress response reporter; series mostly up to 38.3 µM. The method, boiled down:
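ERSR induction read as luciferase luminescence (Bright-Glo, 10 min at room temperature) in stably transfected human U87-MG glioma cells exposed to compounds for 16 h, using GRP78 as sensor.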

Sequence of Nucleoprotein (Lymphocytic choriomeningitis virus (strain Armstrong)) (P09992 whole entry, looked up): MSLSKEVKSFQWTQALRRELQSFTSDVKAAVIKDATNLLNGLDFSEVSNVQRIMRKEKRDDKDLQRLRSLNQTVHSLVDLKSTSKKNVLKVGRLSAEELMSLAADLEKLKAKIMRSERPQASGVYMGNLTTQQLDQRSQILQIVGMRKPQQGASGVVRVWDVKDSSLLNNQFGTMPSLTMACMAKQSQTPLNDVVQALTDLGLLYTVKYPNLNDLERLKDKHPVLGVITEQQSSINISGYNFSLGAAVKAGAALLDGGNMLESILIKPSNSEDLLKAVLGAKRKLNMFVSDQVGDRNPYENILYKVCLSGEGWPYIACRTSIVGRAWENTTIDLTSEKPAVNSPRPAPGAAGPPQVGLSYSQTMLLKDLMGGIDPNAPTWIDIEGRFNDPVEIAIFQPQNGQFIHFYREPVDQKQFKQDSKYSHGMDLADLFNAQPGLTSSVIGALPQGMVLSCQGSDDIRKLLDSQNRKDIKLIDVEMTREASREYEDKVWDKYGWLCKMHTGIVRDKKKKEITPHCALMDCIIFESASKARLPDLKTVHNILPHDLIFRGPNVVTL

As for `CNC(=O)[C@H](CC1=CN=C2C=CCC=C12)NC(=O)[C@@H](CC(=O)NO)CC(C)C`, the Potency in assay [1] was 15.3 µM (active); in assay [2] it was 3.43 µM (active).
As for `COc1ccc(CN2CCc3cc(OC)c(OC)cc3C2)cc1O`, the Potency result in assay [1] and in assay [2] was “inactive” throughout.
In the case of `O=C(CCCCCCC(=O)Nc1ccc([C@H]2O[C@@H](CSc3nc(-c4ccccc4)c(-c4ccccc4)o3)C[C@@H](c3ccc(CO)cc3)O2)cc1)NO`, the Potency result in [1] and in assay [2] was “inactive” each time. Besides, the activity change, negative = inhibition in [3] came to 1.44% [at 11.3 µM].
In the case of `Cc1cc(Nc2cc(CN3CCOCC3)c3nc(C)c(Cc4ccc(Cl)cc4F)n3n2)n[nH]1`, the Potency entry in assay [1] and in assay [2] was “inactive” each time.
On to `CCC[C@H]1NC(=O)[C@H](C)N(C)C(=O)C(C)(C)C(=O)C(C)NC(=O)[C@H](Cc2ccc(OC)cc2)N(C)C(=O)[C@H](C(C)C)N(C)C(=O)CNC(=O)[C@H](CC(C)C)N(C)C(=O)CNC(=O)[C@H]([C@@H](C)CC)OC(=O)[C@H]1C` (stereo partly drawn), for which the Potency entry in assay [1] and in assay [2] was “inactive” each time.
For the compound `Nc1ccn([C@@H]2O[C@H](CO)[C@@H](O)[C@H]2O)c(=O)n1`, the Potency result in [1], in assay [2], in [5] and in assay [7] was “inactive” throughout. Also, the result in assay [4] and in assay [6] was inactive. Moreover, the activity change, negative = inhibition in assay [3] is -8.54%.
As for `COc1ccc2nc3cc(Cl)ccc3c(Nc3cc(CN4CCCC4)c(O)c(CN4CCCC4)c3)c2n1`, the Potency result in assay [1] and in assay [2] was “inactive” each time.
Take `NC(=NCCCCCCN=C(N)N=C(N)Nc1ccc(Cl)cc1)N=C(N)Nc1ccc(Cl)cc1`: the Potency result in [1] and in assay [2] was “inactive” each time. The Potency in assay [3] was 17.8 µM (active).
Regarding `CCOC(=O)N1CCN([N+]([O-])=NOc2ccc([N+](=O)[O-])cc2[N+](=O)[O-])CC1`, the Potency entry in [1] and in assay [2] was “inactive” each time.
For `O=C(/C=C/c1ccc(O)c(O)c1)OC(Cc1ccc(O)c(O)c1)C(=O)O` (stereo not drawn), the Potency entry in [1], in assay [2] and in assay [8] was “inactive” each time. Moreover, the result in assay [9] was inactive.
For the compound `CCc1cccc(CC)c1NC(=O)N1Cc2[nH]nc(NC(=O)c3ccc(N4CCN(C)CC4)cc3)c2C1`, the Potency result in assay [1], in assay [2] and in assay [7] was “inactive” in each case.
In the case of `CN1CCc2c(n(Cc3ccc(C(=O)NO)cc3)c3ccccc23)C1`, the Potency result in assay [1] and in [2] was “inactive” throughout. Besides, the Potency in assay [7] was 31.6 µM (active).
For the compound `CN1c2ccccc2C(=O)N2CCc3c([nH]c4ccccc34)C21` (stereo not drawn), the Potency result in assay [1] is “inactive”. The Potency in assay [10] is 6.81 µM (active); in [3], 6.31 µM (active).
In the case of `COc1ccc(-c2cc(=O)c3c(O)c(OC)c(OC)cc3o2)cc1O`, the Potency entry in assay [1] and in assay [2] was “inactive” throughout.
Turning to `Nc1ncnc2n[nH]c(Nc3ccc(F)cc3)c12`, in assay [11], the result was inactive. For the same compound, the Potency entry in assay [1] and in assay [2] was “inactive” in each case.
